From PubChem BioAssay
Compounds with a hit are over-represented: about 2.2% of the library has one in this group of screens.
LDHA block: qHTS assay for inhibitors of human lactate dehydrogenase. purified LDHA, NADH/diaphorase-resazurin fluorescence; stronger effect = lower value. activity change, % (values are at about 110 or 230 µM). 480,000 tested, 0.15% active. AID 1347041, 2019; in the data active = activity change below about -30%; inconclusive = mostly about -25% to -30%
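LDH5 2 nM; NADH 0.06 mM, pyruvate 0.2 mM; 200 mM Tris pH 7.4, EDTA, Tween-20; 5 min RT. Detection: diaphorase 0.133 mg/mL + resazurin 37 µM, fluorescence ex540/em590 at 0 and 20 min; normalized to enzyme-free and DMSO wells.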
ATXN2 expr inh: Primary qHTS for Inhibitors of ATXN expression | HEK-293 ATXN2-luciferase reporter, luminescence, 24 h | Potency, µM (doses to about 57 µM), actives largely listed as inhibitors | 360,000 tested, 0.72% active; note: nearly all actives have a fitted effect of over 55% in size
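qHTS (up to 57 uM final) was run with 24 h compound exposure of reporter cells at 37 °C. Each well was multiplexed: SteadyGlo luminescence measured ATXN2-luciferase expression after a fluorogenic Gly-Phe-AFC viability readout (25 uM final).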
HepG2 tox: qHTS for Inhibitors of TGF-b: Cytotox Counterscreen | 410,000 tested, 0.76% active | HepG2 CAGA-GFP viability, ATP luminescence, 18 h | Potency, µM (top dose mostly 46.1 µM), most hits filed as cytotoxic | AID 588856, 2011
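HepG2 CAGA-GFP cells (1000/well, DMEM with 1% FBS) received compound, then TGF-beta at 500 pg/mL final, and were incubated 18 hours at 37 degrees C. Viability was read by CellTiter-Glo luminescence. Media-only wells were set as complete cell-killing and DMSO as no toxicity.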
IDH1 R132H inh: qHTS for Inhibitors of mutant isocitrate dehydrogenase 1 (IDH1): qHTS | 390,000 tested, 0.093% active | IDH1-R132H enzyme, NADPH consumption, diaphorase/resazurin fluorescence | Isocitrate dehydrogenase [NADP] cytoplasmic (Homo sapiens), O75874 | Potency, µM (titrated, usually from 76.6 µM), actives largely listed as inhibitors; note: nearly all actives have a fitted effect of over 65% in size
Target sequence (O75874 whole entry R132H, stated change not applied): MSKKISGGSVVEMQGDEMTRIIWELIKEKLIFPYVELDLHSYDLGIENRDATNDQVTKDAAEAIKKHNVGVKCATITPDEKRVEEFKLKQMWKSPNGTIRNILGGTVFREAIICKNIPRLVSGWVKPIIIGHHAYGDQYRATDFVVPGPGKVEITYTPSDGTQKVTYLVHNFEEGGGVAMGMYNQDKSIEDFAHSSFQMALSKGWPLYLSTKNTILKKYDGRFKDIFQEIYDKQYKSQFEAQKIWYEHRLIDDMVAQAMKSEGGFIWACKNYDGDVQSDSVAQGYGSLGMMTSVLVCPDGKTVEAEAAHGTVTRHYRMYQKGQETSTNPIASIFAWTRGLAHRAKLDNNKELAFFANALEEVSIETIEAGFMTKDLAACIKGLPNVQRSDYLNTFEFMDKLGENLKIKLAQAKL
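IDH1-R132H (0.5 ug/mL dispensed) in pH 7.5 Tris buffer was preincubated 30 min with compound, then given a substrate mix of 0.016 mM NADPH and 2 mM alpha-KG for 80 min at room temperature; remaining NADPH was read by diaphorase/resazurin fluorescence.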
ATXN viability: Viability Counterscreen for Primary qHTS for Inhibitors of ATXN expression; AID 651635, 2014; S2 cells (HEK-293 line with an ATXN2-luciferase reporter) viability, CellTiter-Fluor protease fluorescence, 24 h; Potency, µM (highest dose often 56.7 µM), most hits filed as cytotoxic; 400,000 tested, 0.49% active; note: nearly all actives have a fitted effect of over 40% in size
TGFb inhibitor: qHTS for Inhibitors of TGF-b; Potency, µM (highest dose often 46.1 µM), usual class: inhibitors; 410,000 tested, 1.2% active; HepG2 CAGA-GFP TGF-b/SMAD3 reporter, GFP fluorescence, 18 h; TGF-beta stimulated, 500 pg/mL final; note: nearly all actives have a fitted effect of over 65% in size
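HEPG2 CAGA-GFP reporter cells (1000/well, DMEM with 1% FBS) received compounds, then recombinant TGF-beta at 500 pg/mL final for 18 hours at 37 degrees C. Per-cell GFP summed per well was normalised to unstimulated and stimulated DMSO controls before curve fitting.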
Numbers stand for hits; - = inactive; ? = inconclusive; . = not tested or not shown; ! = not active in a repeat; [ ] = remark or other dose. Unless noted, calls come from the whole dose curve; as a rule, active = well fitted curve in the direction sought with a large enough effect; inconclusive = small, poorly fitted or top-dose-only effect, or another doubt; inactive = no such curve, though single readings can be large; an effect the other way counts as inactive or inconclusive.

SMILES | LDHA block | ATXN2 expr inh | HepG2 tox | IDH1 R132H inh | ATXN viability | TGFb inhibitor
C(=C\c1ccc2ccccc2n1)/c1ccc2ccccc2n1 | . | . | - | . | . | -
COC(=O)c1c(NC(=O)c2ccccc2)sc2c1CC(C)(C)NC2(C)C | - | - | - | - | - | -
CCOc1cc(/C=C(\C#N)C(=O)C(C)(C)C)ccc1OCc1ccccc1Cl | - | . | . | . | . | .
CCn1cc(CNCc2cn[nH]c2-c2cc3ccccc3o2)cn1 | - | - | - | - | - | -
Cc1ccc(/C=C/C(=O)c2ccccc(=O)c2O)cc1C | - | ? | - | - | ? | 10µM
CC1(C)C(N(O)C(=O)Nc2ccccc2)N(c2cccc(Cl)c2)C(=O)N1O (configuration not stated) | - | - | - | - | - | -
O=C(N=Nc1c(O)[nH]c2ccc(Br)cc12)c1cc(-c2cccs2)nc2ccccc12 | - | 11µM | - | - | 10µM | -
COc1ccc(CNC(=O)COC(=O)c2ccco2)cc1 | - | - | - | - | - | -
CSc1cccc(N=C2C(=O)Nc3ccccc32)c1 | - | - | - | - | - | -
OCCNc1ncnc2c1sc1nc(N3CCOCC3)c3c(c12)CCC3 | - | - | - | - | - | -
CC(C)CNc1nc(C(=O)Nc2nccs2)cs1 | - | . | . | . | . | .
Cn1c(=O)c2c(-c3ccc(Br)cc3)n(CCc3ccccc3)cc2n(C)c1=O | - | ? | - | ? | ? | 10µM
O=c1[nH]c(=O)n([C@H]2C[C@H](O)[C@@H](CO)O2)cc1F | - | 7.9µM! | - | - | ? | -
Cc1nnc(SCC(=O)N(C)C2CCCCC2)s1 | - | -[11.3 µM] | - | - | ? | -
NC(Cc1ccc(F)cc1)c1csc(Nc2cc(Oc3ccccc3)ncn2)n1 (configuration not stated) | - | ? | 13µM | . | 28µM | ?
C=CCNCCOCCOc1ccc(C)cc1[N+](=O)[O-] | - | - | - | - | - | -
CCOC(=O)c1c(NC(=O)c2ccc(S(=O)(=O)N3CCCC(C)C3)cc2)sc2c1CC(C)(C)NC2(C)C (configuration not stated) | - | ? | 13µM | - | . | ?
CCN(CC)CCNC(C(=O)Nc1cccc(C(C)=O)c1)c1ccccc1 (configuration not stated) | - | - | 13µM | - | - | -
Cc1ccc(NS(=O)(=O)c2ccc3nc(-c4ccccc4)[nH]c3c2)cc1Cl | - | ? | 16µM | - | ? | ?
CCOc1ccc(S(=O)(=O)Nc2ccc3c(c2)n(C)c(=O)n3C)cc1 | - | - | - | - | - | -
CC(C)N(C)Cc1nnnn1CC(=O)NCc1cc(F)cc(C(F)(F)F)c1 | - | - | - | - | - | -
CC(=O)c1cccc(S(=O)(=O)N2CCN(c3nc4cc(C)cc(C)c4cc3C#N)CC2)c1 | - | - | - | - | ? | ?
O=C(NC(=S)Nc1cccnc1Cl)c1ccco1 | - | . | - | - | - | -
Cc1cc(N/N=C/c2ccccc2[N+](=O)[O-])nc(-n2nc(C)cc2C)n1 | - | ? | - | - | ? | 2.51µM
CC(NC(=O)c1ccco1)c1nnc2n1CCN(Cc1cccc(Cl)c1)CC2 (configuration not stated) | . | . | . | . | - | .
SMILES | LDHA block | ATXN2 expr inh | HepG2 tox | IDH1 R132H inh | ATXN viability | TGFb inhibitor
CC1CCCC(NC(=O)c2nn(C)c3c2CS(=O)(=O)c2ccccc2-3)C1C (configuration not stated) | - | . | - | - | - | -
Cc1cccc(C(=O)N2CCCC(Nc3ccc(C)c(C)c3)C2)n1 (configuration not stated) | - | - | - | - | - | -
O=C(c1ccccc1NS(=O)(=O)c1cccc2cccnc12)N1CCOCC1 | - | - | - | - | - | -
Cc1ccc(-n2[nH]c(C)c(C=NC34CN5CN(CN(C5)C3)C4)c2=O)cc1C | - | - | 10µM | - | - | -
CC(C)Oc1cc(NC(=O)CSCC(=O)Nc2cccc(C(F)(F)F)c2)c(Cl)cc1Cl | - | ? | - | - | ? | 11µM
O=C(/C=C/c1ccccc1)/C=C/c1ccc(-c2ccccc2)cc1 | - | . | . | . | . | .
Cc1nn(-c2ccccn2)c2nc(-c3cccs3)cc(C(=O)NCc3ccco3)c12 | - | - | - | - | - | ?
Cn1nnnc1Sc1ncnc2scc(I)c12 | - | . | . | . | . | .
O=C(O)COc1ccc2nsnc2c1Cl | - | - | - | - | - | -
Cc1ccc(-c2nc3sc(CCNC(=O)c4ccc(Br)o4)c(C)n3n2)cc1 | - | ? | - | - | . | 17.8µM
COc1ccc(C(=O)Oc2ccc3c(C)cc(=O)oc3c2C(C)=O)cc1 | - | - | - | - | - | -
CCOC(=O)c1ccc(N2C(=O)c3n[nH]c(-c4ccco4)c3C2c2ccc(OCC)cc2)cc1 (configuration not stated) | - | . | - | - | . | 7.1µM
Cc1cccc(C(=O)N2CCCC(Nc3ccc(F)c(F)c3)C2)n1 (configuration not stated) | - | - | 7.08µM | - | - | -
Cc1ccc(S(=O)(=O)CCC(=O)OCc2nnc(-c3ccccc3Br)o2)cc1 | - | - | - | - | - | -
CCOc1cc(/C=C2\C(=O)ON=C2c2ccccc2)ccc1OC | -60.9 | - | - | - | - | ?
Brc1cccc[n+]1CCCCCC[n+]1ccccc1Br | -60 | . | - | . | . | -
CCN(C(=O)c1ccco1)c1nc(-c2ccccc2)cs1 | -33.8 | . | . | . | . | .
Cc1cccc(C)c1NS(=O)(=O)c1ccc(NC(=O)c2ccc(Cl)c([N+](=O)[O-])c2)cc1 | - | . | 18µM | - | 25µM | ?
